The source made the active and inactive calls. Rule for the calls: active = hit-call score of the fitted dose curve at least 0.9, where 1 is the maximum; inactive = score below 0.9.
Assays:
[1] = read-out: Tumor necrosis factor receptor superfamily member 6 (Homo sapiens) (UniProt P25445); assay: LTEA_HepaRG_FAS: Life Technologies and Expression Analysis (LTEA) Assay for Fas cell surface death receptor (FAS) using HepaRG (AID 2283447); conditions: mRNA level, 48 h; actives raise or lower the signal
Summary of the method: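 Differentiated HepaRG cells in serum-free induction medium were exposed 48 h to 8 half-log concentrations up to 100 uM in 0.5% DMSO, in duplicate. FAS mRNA was measured by qRT-PCR normalised to ACTB, GAPDH and POLR2A; bidirectional fit versus DMSO.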

[2] = read-out: Fatty acid synthase (Homo sapiens) (UniProt P49327); assay: LTEA_HepaRG_FASN: Life Technologies and Expression Analysis (LTEA) Assay for Fatty Acid Synthase (FASN) using HepaRG (AID 2283448); conditions: mRNA level, 48 h; actives raise or lower the signal
Summary of the method: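 HepaRG, 48 h exposure, 8-pt half-log series top 100 uM, 0.5% DMSO vehicle, duplicates. Readout: FASN transcript by Fluidigm qRT-PCR; housekeeping-normalized; bidirectional curve fit vs DMSO baseline.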

[3] = read-out: Cyclin D2 (CCND2), CCND2 (gene 894); assay: LTEA_HepaRG_CCND2: Life Technologies and Expression Analysis (LTEA) Assay for Cyclin D2 (CCND2) using HepaRG (AID 2283449); conditions: mRNA level, 48 h; actives raise or lower the signal;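 note: CCND2 transcript measured by TaqMan qRT-PCR and normalised to three housekeeping genes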
Summary of the method: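 HepaRG, 48 h dosing, 8-pt half-log curve from 100 uM, 0.5% DMSO; duplicate wells. Readout: CCND2 transcript by microfluidic qRT-PCR, housekeeping-normalised; bidirectional fit vs DMSO baseline.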

[4] = read-out: Cyclin Dependent Kinase Inhibitor 1A (CDKN1A), CDKN1A (gene 1026); assay: LTEA_HepaRG_CDKN1A: Life Technologies and Expression Analysis (LTEA) Assay for Cyclin Dependent Kinase Inhibitor 1A (CDKN1A) using HepaRG (AID 2283450); conditions: mRNA level, 48 h; actives raise or lower the signal
Summary of the method: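 Differentiated HepaRG cells in serum-free induction medium, exposed 48 h in duplicate to eight half-log concentrations up to 100 uM in 0.5% DMSO. mRNA measured by TaqMan qRT-PCR, normalized to ACTB, GAPDH, POLR2A; bidirectional fit versus DMSO.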

[5] = read-out: Cyclin D1 (CCND1), CCND1 (gene 595); assay: LTEA_HepaRG_CCND1: Life Technologies and Expression Analysis (LTEA) Assay for Cyclin D1 (CCND1) using HepaRG (AID 2283451); conditions: mRNA level, 48 h; actives raise or lower the signal
Summary of the method: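 Differentiated HepaRG cells exposed 48 h in serum-free induction medium to eight half-log concentrations from 100 uM top, 0.5% DMSO, duplicates. CCND1 mRNA measured by Fluidigm TaqMan qRT-PCR, normalised to ACTB, GAPDH, POLR2A; bidirectional fit.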

[6] = read-out: catalase (CAT), CAT (gene 847); assay: LTEA_HepaRG_CAT: Life Technologies and Expression Analysis (LTEA) Assay for catalase (CAT) using HepaRG (AID 2283452); conditions: mRNA level, 48 h; actives raise or lower the signal
Summary of the method: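 HepaRG cells in serum-free induction medium, 0.5% DMSO vehicle, exposed 48 h in duplicate over 8 half-log concentrations from 100 uM. CAT mRNA measured by qRT-PCR, normalized to ACTB, GAPDH, POLR2A; bidirectional fit versus DMSO.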

[7] = read-out: flavin-containing dimethylaniline monooxygenases 3 (FMO3), FMO3 (gene 2328); assay: LTEA_HepaRG_FMO3: Life Technologies and Expression Analysis (LTEA) Assay for flavin-containing dimethylaniline monooxygenases 3 (FMO3) using HepaRG (AID 2283453); conditions: mRNA level, 48 h; actives raise or lower the signal
Summary of the method: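 Eight-point concentration-response in serum-free HepaRG cultures (top 100 uM, 0.5% DMSO, 48 h). Read-out: FMO3 mRNA level normalized to three endogenous control genes, fitted bidirectionally versus vehicle.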

[8] = read-out: Cytochrome P450 (CYP1A1), CYP1A1 (gene 1543); assay: LTEA_HepaRG_CYP1A1: Life Technologies and Expression Analysis (LTEA) Assay for Cytochrome P450 (CYP1A1) using HepaRG (AID 2283454); conditions: mRNA level, 48 h; actives raise or lower the signal
Summary of the method: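 Differentiated human HepaRG cells, after 48 h plating, exposed in duplicate for 48 h in serum-free induction medium to 8 half-log concentrations up to 100 uM in 0.5% DMSO. CYP1A1 mRNA by qRT-PCR, normalized to ACTB/GAPDH/POLR2A; bidirectional fit versus DMSO.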

[9] = read-out: CFLAR gene, CFLAR (gene 8837); assay: LTEA_HepaRG_CFLAR: Life Technologies and Expression Analysis (LTEA) Assay for CFLAR gene using HepaRG (AID 2283455); conditions: mRNA level, 48 h; actives raise or lower the signal
Summary of the method: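 qRT-PCR read-out (Fluidigm/TaqMan) of CFLAR mRNA, normalized to three housekeeping genes, in differentiated human HepaRG cells after 48 h chemical exposure; 8-point half-log series from 100 uM in 0.5% DMSO; bidirectional curve fitting versus DMSO.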

[10] = read-out: Forkhead box O1 (FOXO1), FOXO1 (gene 2308); assay: LTEA_HepaRG_FOXO1: Life Technologies and Expression Analysis (LTEA) Assay for Forkhead box O1 (FOXO1) using HepaRG (AID 2283456); conditions: mRNA level, 48 h; actives raise or lower the signal
Summary of the method: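 HepaRG, 48 h exposure, 8-pt half-log series from 100 uM in 0.5% DMSO, duplicates; Fluidigm qRT-PCR mRNA, housekeeping-normalised; bidirectional fit vs DMSO baseline.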

[11] = read-out: growth arrest and DNA damage 45 (GADD45A), GADD45A (gene 1647); assay: LTEA_HepaRG_GADD45A: Life Technologies and Expression Analysis (LTEA) Assay for growth arrest and DNA damage 45 (GADD45A) using HepaRG (AID 2283458); conditions: mRNA level, 48 h; actives raise or lower the signal
Summary of the method: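 HepaRG, 48 h exposure, 8 conc. (top 100 uM, half-log steps), 0.5% DMSO vehicle, duplicates. Read-out: qRT-PCR mRNA level, housekeeping-normalized (ACTB/GAPDH/POLR2A). Curves fit bidirectionally vs DMSO baseline.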

[12] = read-out: Forkhead box O3 (FOXO3), FOXO3 (gene 2309); assay: LTEA_HepaRG_FOXO3: Life Technologies and Expression Analysis (LTEA) Assay for Forkhead box O3 (FOXO3) using HepaRG (AID 2283459); conditions: mRNA level, 48 h; actives raise or lower the signal
Summary of the method: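 qRT-PCR readout of FOXO3 transcript, normalized to three housekeeping genes (ACTB, GAPDH, POLR2A); gain or loss fitted against 0.5% DMSO vehicle. HepaRG cells, 48 h chemical exposure, 8-point half-log series, top 100 uM.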

[13] = read-out: ABC Transporter (ABCB1), ABCB1 (gene 5243); assay: LTEA_HepaRG_ABCB1: Life Technologies and Expression Analysis (LTEA) Assay for ABC Transporter (ABCB1) using HepaRG (AID 2283460); conditions: mRNA level, 48 h; actives raise or lower the signal
Summary of the method: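 HepaRG, 48 h exposure, 8-pt half-log series from 100 uM, 0.5% DMSO vehicle, duplicates. Readout: ABCB1 transcript by Fluidigm TaqMan qRT-PCR, housekeeping-normalized; bidirectional curve fit vs DMSO baseline.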

[14] = read-out: ABC Transporter (ABCC3), ABCC3 (gene 8714); assay: LTEA_HepaRG_ABCC3: Life Technologies and Expression Analysis (LTEA) Assay for ABC Transporter (ABCC3) using HepaRG (AID 2283462); conditions: mRNA level, 48 h; actives raise or lower the signal
Summary of the method: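 Differentiated human HepaRG cells exposed 48 h in serum-free induction medium, 0.5% DMSO vehicle, 8-point half-log series to 100 uM in duplicate. ABCC3 mRNA by qRT-PCR, normalised to ACTB, GAPDH, POLR2A; bidirectional fit vs DMSO.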

[15] = read-out: ABC Transporter (ABCB11), ABCB11 (gene 8647); assay: LTEA_HepaRG_ABCB11: Life Technologies and Expression Analysis (LTEA) Assay for ABC Transporter (ABCB11) using HepaRG (AID 2283463); conditions: mRNA level, 48 h; actives raise or lower the signal
Summary of the method: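 HepaRG, 48 h exposure, 8-pt half-log CRC top 100 uM, 0.5% DMSO vehicle, duplicates. Readout: TaqMan qRT-PCR of ABCB11 mRNA, housekeeping-normalized (ACTB/GAPDH/POLR2A). Bidirectional fit vs DMSO baseline.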

[16] = read-out: ABC Transporter (ABCC2), ABCC2 (gene 1244); assay: LTEA_HepaRG_ABCC2: Life Technologies and Expression Analysis (LTEA) Assay for ABC Transporter (ABCC2) using HepaRG (AID 2283464); conditions: mRNA level, 48 h; actives raise or lower the signal
Summary of the method: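 Differentiated HepaRG cells in serum-free induction medium exposed 48 h to eight half-log concentrations up to 100 uM, 0.5% DMSO, in duplicate. ABCC2 mRNA measured by qRT-PCR (TaqMan, Fluidigm), normalized to ACTB, GAPDH and POLR2A. Fitted in both directions against DMSO.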

[17] = read-out: Broad substrate specificity ATP-binding cassette transporter ABCG2 (Homo sapiens) (UniProt Q9UNQ0); assay: LTEA_HepaRG_ABCG2: Life Technologies and Expression Analysis (LTEA) Assay for ABC Transporter (ABCG2) using HepaRG (AID 2283465); conditions: mRNA level, 48 h; actives raise or lower the signal
Summary of the method: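 HepaRG, 48 h exposure, 8-pt half-log series from 100 uM, 0.5% DMSO vehicle, duplicates. Readout: ABCG2 transcript by qRT-PCR (Fluidigm array), housekeeping-normalized; bidirectional curve fit relative to DMSO baseline.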

[18] = CEETOX_H295R_PROG: CeeTox H295R High-throughput Steroidogenesis Assay for Progesterone (PROG) (AID 2283442); conditions: actives raise or lower the signal
Summary of the method: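 H295R adrenal cells prestimulated 48 h with 10 uM forskolin, then exposed 48 h to test chemical in 0.1% DMSO. Progesterone in medium quantified by HPLC-MS/MS after MTBE extraction; viability checked by MTT in same wells.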

[19] = CEETOX_H295R_TESTO: CeeTox H295R High-throughput Steroidogenesis Assay for Testosterone (TESTO) (AID 2283457); conditions: actives raise or lower the signal
Summary of the method: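 H295R adrenal cells, passage ≤10, exposed to chemicals for 48 h. Testosterone in medium measured by MTBE extraction and HPLC-MS/MS against a 7-point standard curve. Bidirectional fit versus DMSO; MTT viability checked in the same wells.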

Measured: AC50

Sequence of Fatty acid synthase (Homo sapiens) (P49327 whole entry, looked up): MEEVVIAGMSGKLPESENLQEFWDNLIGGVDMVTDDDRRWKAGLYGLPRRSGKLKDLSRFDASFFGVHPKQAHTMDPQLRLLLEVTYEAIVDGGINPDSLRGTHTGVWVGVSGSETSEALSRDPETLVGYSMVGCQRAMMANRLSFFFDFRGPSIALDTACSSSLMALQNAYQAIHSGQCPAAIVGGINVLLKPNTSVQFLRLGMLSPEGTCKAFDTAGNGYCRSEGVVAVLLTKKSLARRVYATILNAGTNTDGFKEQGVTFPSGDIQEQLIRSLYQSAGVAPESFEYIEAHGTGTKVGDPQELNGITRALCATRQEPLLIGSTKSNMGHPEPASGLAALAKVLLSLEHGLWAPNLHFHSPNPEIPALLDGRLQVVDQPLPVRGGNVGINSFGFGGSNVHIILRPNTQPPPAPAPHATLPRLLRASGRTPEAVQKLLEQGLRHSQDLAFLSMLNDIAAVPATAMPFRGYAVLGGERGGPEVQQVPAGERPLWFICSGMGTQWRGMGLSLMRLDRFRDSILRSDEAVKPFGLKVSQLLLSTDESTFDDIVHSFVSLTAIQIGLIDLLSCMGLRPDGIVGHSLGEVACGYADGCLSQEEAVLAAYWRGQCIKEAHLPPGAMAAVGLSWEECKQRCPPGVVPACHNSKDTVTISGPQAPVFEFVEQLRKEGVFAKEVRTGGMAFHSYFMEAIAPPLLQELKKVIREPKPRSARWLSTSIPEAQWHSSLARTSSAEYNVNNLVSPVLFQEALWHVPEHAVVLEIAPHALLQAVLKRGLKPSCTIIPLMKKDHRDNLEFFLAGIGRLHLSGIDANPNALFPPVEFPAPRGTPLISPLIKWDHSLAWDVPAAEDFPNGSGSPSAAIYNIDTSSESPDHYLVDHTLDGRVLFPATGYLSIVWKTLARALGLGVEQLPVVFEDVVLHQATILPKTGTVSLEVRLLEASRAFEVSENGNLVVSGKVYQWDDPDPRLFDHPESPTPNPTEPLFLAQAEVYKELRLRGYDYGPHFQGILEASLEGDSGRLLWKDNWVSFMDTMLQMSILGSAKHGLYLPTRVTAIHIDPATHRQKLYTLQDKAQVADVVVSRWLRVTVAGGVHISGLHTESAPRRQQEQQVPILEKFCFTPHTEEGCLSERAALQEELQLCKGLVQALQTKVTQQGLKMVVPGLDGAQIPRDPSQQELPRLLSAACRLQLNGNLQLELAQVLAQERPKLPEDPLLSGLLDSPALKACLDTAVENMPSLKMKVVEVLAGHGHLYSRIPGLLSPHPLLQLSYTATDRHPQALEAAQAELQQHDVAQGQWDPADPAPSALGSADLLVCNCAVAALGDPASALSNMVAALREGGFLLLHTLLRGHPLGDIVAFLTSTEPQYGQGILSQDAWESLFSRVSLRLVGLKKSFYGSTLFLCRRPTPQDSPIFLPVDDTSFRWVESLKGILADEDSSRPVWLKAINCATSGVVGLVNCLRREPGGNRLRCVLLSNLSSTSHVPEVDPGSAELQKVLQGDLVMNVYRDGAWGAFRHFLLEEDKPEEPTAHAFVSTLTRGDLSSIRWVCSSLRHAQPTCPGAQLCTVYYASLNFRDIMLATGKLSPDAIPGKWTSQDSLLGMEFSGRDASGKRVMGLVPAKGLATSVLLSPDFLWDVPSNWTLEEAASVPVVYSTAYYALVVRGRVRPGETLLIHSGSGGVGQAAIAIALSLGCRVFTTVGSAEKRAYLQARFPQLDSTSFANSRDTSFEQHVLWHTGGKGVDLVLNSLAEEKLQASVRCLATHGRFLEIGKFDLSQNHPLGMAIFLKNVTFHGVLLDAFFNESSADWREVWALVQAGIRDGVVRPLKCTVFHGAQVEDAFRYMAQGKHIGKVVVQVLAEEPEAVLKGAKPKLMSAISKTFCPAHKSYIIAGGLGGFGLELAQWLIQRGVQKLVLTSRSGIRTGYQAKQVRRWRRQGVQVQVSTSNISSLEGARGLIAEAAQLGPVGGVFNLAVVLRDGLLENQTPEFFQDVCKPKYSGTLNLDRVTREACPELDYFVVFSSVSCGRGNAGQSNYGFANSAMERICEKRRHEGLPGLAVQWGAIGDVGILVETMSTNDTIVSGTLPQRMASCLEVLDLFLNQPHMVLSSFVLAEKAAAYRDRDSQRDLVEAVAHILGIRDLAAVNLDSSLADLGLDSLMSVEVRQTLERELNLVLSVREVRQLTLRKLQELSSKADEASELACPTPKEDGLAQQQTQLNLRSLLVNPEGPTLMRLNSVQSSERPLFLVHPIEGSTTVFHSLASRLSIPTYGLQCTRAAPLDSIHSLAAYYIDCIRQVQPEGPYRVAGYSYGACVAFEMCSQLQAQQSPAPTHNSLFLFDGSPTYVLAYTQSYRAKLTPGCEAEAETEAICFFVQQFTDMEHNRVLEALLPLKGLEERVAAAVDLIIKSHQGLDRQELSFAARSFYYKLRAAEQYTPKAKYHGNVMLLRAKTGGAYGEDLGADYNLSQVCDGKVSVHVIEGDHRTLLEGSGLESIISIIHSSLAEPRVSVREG
Sequence of Broad substrate specificity ATP-binding cassette transporter ABCG2 (Homo sapiens) (Q9UNQ0 whole entry, looked up): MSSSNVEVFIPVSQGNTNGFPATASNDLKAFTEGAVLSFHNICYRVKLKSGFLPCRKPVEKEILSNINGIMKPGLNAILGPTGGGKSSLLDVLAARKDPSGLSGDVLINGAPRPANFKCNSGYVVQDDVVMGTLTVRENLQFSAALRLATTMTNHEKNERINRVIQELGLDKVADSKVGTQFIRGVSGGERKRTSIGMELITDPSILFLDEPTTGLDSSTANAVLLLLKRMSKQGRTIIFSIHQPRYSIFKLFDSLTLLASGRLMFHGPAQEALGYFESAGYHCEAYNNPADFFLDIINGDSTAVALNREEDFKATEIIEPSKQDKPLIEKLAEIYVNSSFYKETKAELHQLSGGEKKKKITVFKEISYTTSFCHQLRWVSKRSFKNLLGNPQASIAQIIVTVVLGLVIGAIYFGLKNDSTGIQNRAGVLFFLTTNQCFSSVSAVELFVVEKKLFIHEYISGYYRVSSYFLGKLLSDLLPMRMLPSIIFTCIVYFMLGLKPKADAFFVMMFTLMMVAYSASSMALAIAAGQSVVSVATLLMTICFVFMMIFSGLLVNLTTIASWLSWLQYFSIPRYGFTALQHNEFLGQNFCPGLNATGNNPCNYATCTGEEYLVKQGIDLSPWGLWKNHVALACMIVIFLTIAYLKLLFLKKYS

CCCCCCCCCCCO
not listed: [18] | [19]
inactive: all other assays above

NC(=O)c1nc(-c2cccc(-c3cc(F)ccc3OCC(F)(F)C(F)(F)F)c2)n[nH]1
active: [2] 79 µM | [6] 50 µM | [8] 20.1 µM | [12] 50 µM | [14] 84 µM | [16] 89.8 µM | [17] 15.8 µM
not listed: [5] | [7]
inactive: all other assays above
